Measurements published in PubChem BioAssay (Tox21).
Records with an inconclusive call do not appear. Activity calls are given as the source filed them. Unless noted, the call rests on the fitted dose curve; in most records, active means well fitted curve in the direction sought with a large enough effect in the repeat runs; inconclusive means weak or mixed curves; inactive means no such curve, though single readings can be large; an effect the other way counts as inactive or inconclusive.

Experiments:
[1] = qHTS assay for small molecule agonists of the p53 signaling pathway (AID 651631; calls by dose curve; further: nearly all actives have a fitted effect of over 15% in size)
Outline: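 Fluorescence intensity from cleaved LiveBLAzer B/G substrate (2 h, room temperature) served as the signal. Beforehand, HCT-116 reporter cells bearing p53 response elements were treated 16 h at 37 °C with DMSO-dissolved compounds.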

[2] = qHTS assay for small molecules that induce genotoxicity in human embryonic kidney cells expressing luciferase-tagged ATAD5 (AID 651632); further: nearly all actives have a fitted effect of over 15% in size
Outline: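 HEK293T cells carrying luciferase-tagged ATAD5 were given compound or DMSO vehicle and incubated 16 hr at 37C, 5% CO2. Luciferase activity was read after 30 min at room temperature with Amplite; a rise signals genotoxic stress.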

[3] = qHTS assay for small molecule agonists of the p53 signaling pathway - cell viability (AID 651633; calls by dose curve;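 further: p53RE-bla HCT reporter cells with a stable beta-lactamase p53 reporter; series mostly up to about 83 µM; nearly all actives have a fitted effect of over 30% in size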)
Outline: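 p53RE-bla cells were treated with compound for 16 hours at 37 C. Cytotoxicity was then measured as CellTiter-Glo luminescence after 30 min at room temperature.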

[4] = qHTS assay for small molecules that induce genotoxicity in human embryonic kidney cells expressing luciferase-tagged ATAD5 - cell viability (AID 651634; calls by dose curve; further: nearly all actives have a fitted effect of over 25% in size)
Outline: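 HEK293T cells carrying luciferase-tagged ATAD5, 2,000 cells/well, exposed to compound for 15.5 hr at 37C. Viability read as live-cell protease activity by CellTiter-Fluor fluorescence after 30 min at 37C.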

[5] = qHTS assay for small molecule disruptors of the mitochondrial membrane potential - cell viability (AID 720634; calls by dose curve;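 further: human HepG2 liver cancer cells; series mostly up to about 83 µM; nearly all actives have a fitted effect of over 20% in size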)
Outline: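 HepG2 cells, 2,000 per well, attached overnight, then treated 1 hr at 37 C, 5% CO2. Viability read as ATP by CellTiter-Glo luminescence after 30 min at room temperature. Read in the same wells as the m-MPI membrane-potential dye assay.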

[6] = qHTS assay for small molecule disruptors of the mitochondrial membrane potential (AID 720635)
Outline: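 HepG2 cells exposed to compound 1 hr at 37C, then Mito-MPS dye 30 min. Ratio read of aggregate (540/590 nm) versus monomer (490/535 nm) fluorescence.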

[7] = qHTS assay to test for compound auto fluorescence at 590 nm (red) in HepG2 cells (AID 720674)
Outline: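 Fluorescence at 590 nm emission following 540 nm excitation was recorded from HepG2 wells one hour after compound transfer, with DMSO-only wells as vehicle and Rose Bengal sodium equivalency as the scale.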

[8] = qHTS assay to test for compound auto fluorescence at 535 nm (green) in HepG2 cells (AID 720675)
[9] = qHTS assay to test for compound auto fluorescence at 460 nm (blue) in HEK293 cells (AID 720678)
Outline: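 HEK293 cells (2,000 per well, medium with 10% dialyzed FBS) attached for 4-5 hr at 37C, then received compound and stood overnight at 37C, 5% CO2. Blue fluorescence was read at Ex/Em 405/460 nm and expressed relative to triamterene.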

[10] = qHTS assay to test for compound auto fluorescence at 590 nm (red) in HEK293 cells (AID 720679)
Outline: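 HEK293 cells (2,000/well, medium with 10% dialyzed FBS) attached for 4-5 hr at 37C, received 23 nL compound and were incubated overnight at 37C, 5% CO2. Red fluorescence was then read at 540/590nm Ex/Em, referenced to Rose Bengal sodium.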

[11] = qHTS assay to test for compound auto fluorescence at 535 nm (green) in HEK293 cells (AID 720680)
[12] = qHTS assay to test for compound auto fluorescence at 460 nm (blue) in HEK293 cell free culture (AID 720681)
Outline: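 Compounds were added to cell-free DMEM with 10% FBS and fluorescence read directly. The blue channel used 405 nm excitation and 460 nm emission, with triamterene as the reference fluorophore.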

[13] = qHTS assay to test for compound auto fluorescence at 535 nm (green) in HEK293 cell free culture (AID 720682)
Outline: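 Intrinsic compound fluorescence is measured in culture medium containing 10% FBS, with excitation at 485 nm and detection at 535 nm, referenced to fluorescein.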

[14] = qHTS assay to test for compound auto fluorescence at 590 nm (red) in HEK293 cell free culture (AID 720683)
Outline: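 Cell-free wells of DMEM with 10% FBS received compound, and intrinsic fluorescence was read at excitation/emission 540/590 nm. Values expressed as equivalence to Rose Bengal sodium.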

[15] = qHTS assay to test for compound auto fluorescence at 460 nm (blue) in HepG2 cell free culture (AID 720685)
Outline: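 Compound (23 nL) or DMSO pinned into cell-free MEM with 10% FBS; blue fluorescence read at 405/460 nm excitation/emission, expressed as auto-fluorescence equivalency to triamterene.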

[16] = qHTS assay to test for compound auto fluorescence at 535 nm (green) in HepG2 cell free culture (AID 720686)
[17] = qHTS assay to test for compound auto fluorescence at 460 nm (blue) in HepG2 cells (AID 720687)
Outline: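 HepG2 cells in MEM with 10% FBS, attached overnight at 37 C, were exposed to compound or DMSO for 1 hr at 37 C, 5% CO2. Blue fluorescence was read at 405/460 nm, with triamterene as reference fluorophore.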

[18] = target: Glucocorticoid receptor (Homo sapiens) (UniProt P04150); assay: qHTS assay to identify small molecule agonists of the glucocorticoid receptor (GR) signaling pathway (AID 720691; active means well fitted activation curve with a large enough effect in the signal ratio in the repeat runs, not every such curve was filed as active; the % refers to the signal ratio)
Outline: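 GR-bla HeLa cells carrying a GRE-driven beta-lactamase reporter, exposed to compounds for 18 h at 37 C. Reporter activation read as fluorescence after 2 h with LiveBLAzer B/G FRET substrate at room temperature.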

[19] = target: Glucocorticoid receptor (Homo sapiens) (UniProt P04150); assay: qHTS assay to identify small molecule antagonists of the glucocorticoid receptor (GR) signaling pathway (AID 720692; active means well fitted inhibition curve with a large enough effect in the signal ratio in the repeat runs, not every such curve was filed as active; the % refers to the signal ratio)
Outline: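 GR-bla HeLa cells carrying a GRE-driven beta-lactamase reporter received compound after 4 h plating, then dexamethasone (5 nM final). After 18 h at 37C, the FRET substrate was loaded for 2 h at room temperature and fluorescence read.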

[20] = qHTS assay to test for compound auto fluorescence at 590 nm (red) in HepG2 cell free culture (AID 720684)
Outline: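 Compounds are added to culture medium (MEM, 10% FBS) lacking cells, then fluorescence is read at excitation 540 nm, emission 590 nm, with Rose Bengal sodium as the equivalency standard.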
On the % scale 0 is the no-effect control and ±100 the full control effect.

Sequence of Glucocorticoid receptor (Homo sapiens) (P04150 whole entry, looked up): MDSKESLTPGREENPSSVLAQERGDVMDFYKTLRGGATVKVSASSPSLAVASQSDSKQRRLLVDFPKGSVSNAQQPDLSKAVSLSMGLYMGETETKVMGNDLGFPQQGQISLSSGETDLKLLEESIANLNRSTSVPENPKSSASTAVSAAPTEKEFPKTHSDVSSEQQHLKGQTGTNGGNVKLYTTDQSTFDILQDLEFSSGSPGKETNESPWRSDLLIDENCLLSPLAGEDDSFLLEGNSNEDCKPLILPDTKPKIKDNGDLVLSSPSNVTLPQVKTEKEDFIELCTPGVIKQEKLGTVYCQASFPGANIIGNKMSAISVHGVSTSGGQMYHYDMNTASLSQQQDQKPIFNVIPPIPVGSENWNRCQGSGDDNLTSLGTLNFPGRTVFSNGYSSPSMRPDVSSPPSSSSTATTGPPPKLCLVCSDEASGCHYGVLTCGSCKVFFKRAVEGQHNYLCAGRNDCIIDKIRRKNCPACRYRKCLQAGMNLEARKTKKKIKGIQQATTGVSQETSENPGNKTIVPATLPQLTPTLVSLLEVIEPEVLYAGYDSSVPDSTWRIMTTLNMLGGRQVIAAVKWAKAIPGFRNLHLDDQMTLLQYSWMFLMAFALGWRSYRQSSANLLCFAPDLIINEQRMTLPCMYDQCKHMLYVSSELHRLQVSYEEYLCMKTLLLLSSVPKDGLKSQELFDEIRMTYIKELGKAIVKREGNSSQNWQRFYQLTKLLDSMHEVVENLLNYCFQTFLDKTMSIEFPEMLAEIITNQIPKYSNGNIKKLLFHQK

ClCOCCl
inactive: Potency [1] | outcome [2] | Potency [3] | Potency [4] | Potency [5] | Potency [6] | outcome [7] | outcome [8] | outcome [9] | outcome [10] | outcome [11] | outcome [12] | outcome [13] | outcome [14] | outcome [15] | outcome [16] | outcome [17] | Potency [18] | Potency [19]

O=C/C=C/c1ccco1
inactive: Potency [1] | outcome [2] | Potency [3] | Potency [4] | Potency [5] | Potency [6] | outcome [7] | outcome [8] | outcome [9] | outcome [10] | outcome [11] | outcome [12] | outcome [13] | outcome [14] | outcome [20] | outcome [15] | outcome [16] | outcome [17] | Potency [19]

CCOC(=O)N(C)N=O
inactive: Potency [1] | outcome [2] | Potency [3] | Potency [4] | Potency [5] | Potency [6] | outcome [7] | outcome [8] | outcome [9] | outcome [10] | outcome [11] | outcome [12] | outcome [13] | outcome [14] | outcome [20] | outcome [15] | outcome [16] | outcome [17] | Potency [18] | Potency [19]

C=C1CC[C@@]2(O)[C@H]3Cc4ccc(O)c5c4[C@@]2(CCN3CC2CC2)[C@H]1O5
inactive: Potency [1] | outcome [2] | Potency [3] | Potency [4] | Potency [5] | Potency [6] | outcome [7] | outcome [8] | outcome [9] | outcome [10] | outcome [11] | outcome [12] | outcome [13] | outcome [14] | outcome [20] | outcome [15] | outcome [17]

COc1cc(CC(C)N)cc(OC)c1OC (stereo unspecified)
inactive: Potency [1] | outcome [2] | Potency [3] | Potency [4] | Potency [5] | Potency [6] | outcome [7] | outcome [8] | outcome [9] | outcome [10] | outcome [11] | outcome [12] | outcome [13] | outcome [14] | outcome [20] | outcome [15] | outcome [16] | outcome [17] | Potency [18]

Cc1ccc2c(c1)C1CN(C)CCC1N2 (stereo unspecified)
inactive: Potency [1] | outcome [2] | Potency [3] | Potency [4] | Potency [5] | Potency [6] | outcome [7] | outcome [8] | outcome [9] | outcome [10] | outcome [11] | outcome [12] | outcome [13] | outcome [14] | outcome [20] | outcome [15] | outcome [16] | outcome [17] | Potency [18] | Potency [19]

BrCc1ccc(Br)cc1
inactive: Potency [1] | outcome [2] | Potency [3] | Potency [4] | Potency [5] | Potency [6] | outcome [7] | outcome [8] | outcome [9] | outcome [10] | outcome [11] | outcome [12] | outcome [13] | outcome [14] | outcome [20] | outcome [15] | outcome [16] | outcome [17]

Cc1cc(OC(=O)N(C)C)nn1C(=O)N(C)C
inactive: Potency [1] | outcome [2] | Potency [3] | Potency [4] | Potency [5] | Potency [6] | outcome [7] | outcome [8] | outcome [9] | outcome [10] | outcome [11] | outcome [12] | outcome [13] | outcome [14] | outcome [15] | outcome [16] | outcome [17]

COc1ccc(CN2CCNCC2)c(OC)c1OC
inactive: Potency [1] | outcome [2] | Potency [3] | Potency [4] | Potency [5] | Potency [6] | fluorescence, relative to Rose Bengal [7] -0.414% [at 18.6 µM] | fluorescence, % of fluorescein control [8] 0.0608% [at 18.6 µM] | fluorescence, % of triamterene [9] -0.103% [at 18.6 µM] | fluorescence, % of fluorescent control [10] 0.0575% [at 18.6 µM] | fluorescence, % of fluorescein [11] 0.0001% [at 18.6 µM] | fluorescence, % of fluorescent control [12] -0.0368% [at 18.6 µM] | activity change [13] -0.0737% [at 18.6 µM] | fluorescence, % of fluorescent control [14] -0.395% [at 18.6 µM] | fluorescence, % of Rose Bengal [20] 0.0451% [at 18.6 µM] | fluorescence, % of fluorescent control [15] -0.057% [at 18.6 µM] | fluorescence, % of fluorescein control [16] -0.137% [at 18.6 µM] | fluorescence, % of fluorescent control [17] -0.0322% [at 18.6 µM] | Potency [19]

CC(C)(C)NC[C@H](O)c1ccc(O)cc1Cl
inactive: Potency [1] | outcome [2] | Potency [3] | Potency [4] | Potency [5] | Potency [6] | outcome [7] | outcome [8] | outcome [9] | outcome [10] | outcome [11] | outcome [12] | outcome [13] | outcome [14] | outcome [20] | outcome [15] | outcome [17]

CC(Cc1ccccc1)NCCn1cnc2c1c(=O)n(C)c(=O)n2C (stereo unspecified)
inactive: Potency [1] | outcome [2] | Potency [3] | Potency [4] | Potency [5] | Potency [6] | outcome [7] | outcome [8] | outcome [9] | outcome [10] | outcome [11] | outcome [12] | outcome [13] | outcome [14] | outcome [15] | outcome [16] | outcome [17] | Potency [19]

CCCOc1nn(C(=O)NS(=O)(=O)c2ccccc2C(=O)OC)c(=O)n1C
inactive: Potency [1] | outcome [2] | Potency [3] | Potency [4] | Potency [5] | Potency [6] | outcome [7] | outcome [8] | outcome [9] | outcome [10] | outcome [11] | outcome [12] | outcome [13] | outcome [14] | outcome [20] | outcome [15] | outcome [16] | outcome [17] | Potency [18] | Potency [19]

Cn1c(N)nc2c3cccnc3ccc21
inactive: Potency [1] | outcome [2] | Potency [3] | Potency [4] | Potency [5] | Potency [6] | outcome [7] | outcome [8] | outcome [9] | outcome [10] | outcome [11] | outcome [12] | outcome [13] | outcome [14] | outcome [20] | outcome [15] | outcome [16] | outcome [17]

CCC(=O)OC1(c2ccccc2)CCN(C)CC1
inactive: Potency [1] | outcome [2] | Potency [3] | Potency [4] | Potency [5] | Potency [6] | outcome [7] | outcome [8] | outcome [9] | outcome [10] | outcome [11] | outcome [12] | outcome [13] | outcome [14] | outcome [20] | outcome [15] | outcome [16] | outcome [17] | Potency [18] | Potency [19]
